Results as given in PubChem BioAssay AID588774 (The Scripps Research Institute Molecular Screening Center, 2011).
Active and inactive are the calls of the source.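 How the source made its calls: active means target enzyme inhibited at least 50% at a set dose, and selective over every off-target enzyme by a set factor; inactive means weaker inhibition or too little selectivity.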

How the values were obtained:
[1] = pPAFAH inhibition and serine hydrolase selectivity, SAR follow-up, selectivity assay for pPAFAH inhibitor project, biochemical, gel-based, FP-Rh fluorescence, complex proteome, SAR compounds (AID 588774); conditions: gel-based competitive ABPP, MW 30 kDa, anti-targets inhibited, at 10 µM;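 on inhibition: 0% = DMSO-only band intensity and 100% = blank gel background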
MW 30 kDa = experiment: as above; conditions: gel-based competitive ABPP, at 10 µM, stronger effect = higher value

Structure (SMILES)	anti-target count [1]	inhibition (MW 30 kDa)
Cc1cc(N2CCN(C(=O)Oc3ccc(C(F)(F)F)cc3)CC2)c2ccccc2n1	1	0% (inactive)
Cc1cc(N2CCN(C(=O)Oc3noc4cc(Cl)ccc34)CC2)c2ccccc2n1	4	0% (inactive)
Cc1cc(N2CCN(C(=O)n3oc4cc(Cl)ccc4c3=O)CC2)c2ccccc2n1	3	39% (inactive)
O=C(Oc1noc2cc(Cl)ccc12)N1CCOCC1	3	97% (inactive)
Cc1cc(N2CCN(C(=O)Oc3ccc(-c4ccccc4)cc3)CC2)c2ccccc2n1	0	0% (inactive)
Cc1cc(N2CCN(C(=O)n3ncc(-c4ccc(OC(F)(F)F)cc4)n3)CC2)c2ccccc2n1	9	100% (inactive)
Cc1cc(N2CCN(C(=O)Oc3ccc(-c4ccc(Br)cc4)cc3)CC2)c2ccccc2n1	0	0% (inactive)
Cc1cc(N2CCN(C(=O)n3ncc(-c4ccc(Cl)c(Cl)c4)n3)CC2)c2ccccc2n1	8	93% (inactive)
Cc1cc(N2CCN(C(=O)Oc3ccc(C4CCCCC4)cc3)CC2)c2ccccc2n1	0	0% (inactive)
Cc1cc(N2CCN(C(=O)n3ncc(-c4ccccc4)n3)CC2)c2ccccc2n1	9	88% (inactive)
COc1ccc(-c2cnn(C(=O)N3CCN(c4cc(C)nc5ccccc45)CC3)n2)cc1	8	79% (inactive)
Cc1cc(N2CCN(C(=O)n3ncc(-c4ccc([N+](=O)[O-])cc4)n3)CC2)c2ccccc2n1	9	91% (inactive)
Cc1cc(N2CCN(C(=O)Oc3ccc(-n4cccc4)cc3)CC2)c2ccccc2n1	0	0% (inactive)
Cc1cc(N2CCN(C(=O)Oc3ccc(C4CCCC4)cc3)CC2)c2ccccc2n1	0	0% (inactive)
O=C(N1CCOCC1)n1oc2cc(Cl)ccc2c1=O	6	78% (inactive)
Cc1cc(N2CCN(C(=O)Oc3ccc([N+](=O)[O-])cc3)CC2)c2ccccc2n1	2	0% (inactive)
O=C(Oc1noc2cc(Cl)ccc12)N1CCCCC1	2	100% (inactive)
